# From the supplement of paper PMC4022240
# ± gives the standard deviation.
# T1: HaloTag-ATRX ADD domain (163-292)
# T1 chain: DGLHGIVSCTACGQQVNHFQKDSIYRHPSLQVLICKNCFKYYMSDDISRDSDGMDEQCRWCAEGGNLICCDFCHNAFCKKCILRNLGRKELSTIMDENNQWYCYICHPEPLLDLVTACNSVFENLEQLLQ
# Legend:
# Assay in all cases: peptide microarray binding signal (635 nm), min-max normalized on array (fraction of array maximum); higher = stronger binding
# [1] = target: T1, HaloTag-ATRX ADD domain (163-292)
# Outline: (§1)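 Binding signal is the mean intensity of triplicate spots, min-max scaled within each library. Histone 13-mer peptide–cellulose conjugates were spotted in triplicate on nitrocellulose with a Cy3 tracer and blocked overnight at 4°C. Probing lasted 1 h at 4°C, either with biotin-labelled HaloTag reader fusions (10 nM to 1 μM) and streptavidin-Alexa Fluor 647 or with rabbit histone antibodies (1:10,000 to 1:2,000) and anti-rabbit Alexa 647. An Axon GenePix 4000B read signal at 635 nm and misprints at 532 nm.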
# [2] = target: HaloTag-ING2 PHD (mouse Ing2 200-280)
# Outline: as §1
# [3] = target: anti-H3K4me3 antibody ab8580
# Outline: as §1
# [4] = target: anti-H3K9me3 antibody ab8898
# Outline: as §1
# [5] = peptide region: H4 1-13, peptide modifications: H4S1ph H4K8ac, binder concentration: 1:2,000 dilution
# [6] = peptide region: H4 1-13, peptide modifications: H4S1ph H4K8ac, binder concentration: 1:10,000 dilution
# [7] = peptide region: H4 1-13, peptide modifications: H4S1ph H4K12ac, binder concentration: 1:2,000 dilution
# [8] = peptide region: H4 1-13, peptide modifications: H4S1ph H4K12ac, binder concentration: 1:10,000 dilution
# [9] = peptide region: H4 1-13, peptide modifications: H4S1ph H4R3cit, binder concentration: 1:2,000 dilution
# [10] = peptide region: H4 1-13, peptide modifications: H4S1ph H4R3cit, binder concentration: 1:10,000 dilution
# [11] = peptide region: H4 1-13, peptide modifications: H4S1ph H4R3me1, binder concentration: 1:2,000 dilution
# [12] = peptide region: H4 1-13, peptide modifications: H4S1ph H4R3me1, binder concentration: 1:10,000 dilution
# [13] = peptide region: H4 1-13, peptide modifications: H4S1ph H4R3me2a, binder concentration: 1:2,000 dilution
# [14] = peptide region: H4 1-13, peptide modifications: H4S1ph H4R3me2a, binder concentration: 1:10,000 dilution
# [15] = peptide region: H4 1-13, peptide modifications: H4S1ph H4R3me2s, binder concentration: 1:2,000 dilution
# [16] = peptide region: H4 1-13, peptide modifications: H4S1ph H4R3me2s, binder concentration: 1:10,000 dilution
# [17] = peptide region: H4 1-13, peptide modifications: H4S1ph, binder concentration: 1:2,000 dilution
# [18] = peptide region: H4 1-13, peptide modifications: H4S1ph, binder concentration: 1:10,000 dilution
# [19] = peptide region: H4 8-19, binder concentration: 1:2,000 dilution
# [20] = peptide region: H4 8-19, binder concentration: 1:10,000 dilution
# [21] = peptide region: H4 8-19, peptide modifications: H4K8ac H4K12ac H4K16ac, binder concentration: 1:2,000 dilution
# [22] = peptide region: H4 8-19, peptide modifications: H4K8ac H4K12ac, binder concentration: 1:2,000 dilution
# [23] = peptide region: H4 8-19, peptide modifications: H4K8ac H4K12ac, binder concentration: 1:10,000 dilution
binder,measurement,setting,value
SGRGKGGKGLGKG [H4 1-13 Sph G R G K G G Kac G L G K G],peptide microarray binding signal,"[1]; peptide region: H4 1-13, peptide modifications: H4S1ph H4K8ac, binder concentration: 50 nM",0.00445 ± 0.00043
same,peptide microarray binding signal,"[1]; peptide region: H4 1-13, peptide modifications: H4S1ph H4K8ac, binder concentration: 500 nM",0.0149 ± 0.0018
same,peptide microarray binding signal,"[2]; peptide region: H4 1-13, peptide modifications: H4S1ph H4K8ac, binder concentration: 10 nM",0.00251 ± 3.8e-05
same,peptide microarray binding signal,"[2]; peptide region: H4 1-13, peptide modifications: H4S1ph H4K8ac, binder concentration: 100 nM",0.00503 ± 0.00084
same,peptide microarray binding signal,[3]; [5],0.000359 ± 1.8e-05
same,peptide microarray binding signal,[3]; [6],0.000742 ± 1.3e-05
same,peptide microarray binding signal,[4]; [5],0.000332 ± 6.7e-06
same,peptide microarray binding signal,[4]; [6],0.000577 ± 6.2e-06
SGRGKGGKGLGKG [H4 1-13 Sph G R G K G G K G L G Kac G],peptide microarray binding signal,"[1]; peptide region: H4 1-13, peptide modifications: H4S1ph H4K12ac, binder concentration: 50 nM",0.00392 ± 0.00035
same,peptide microarray binding signal,"[1]; peptide region: H4 1-13, peptide modifications: H4S1ph H4K12ac, binder concentration: 500 nM",0.0105 ± 0.00038
same,peptide microarray binding signal,"[2]; peptide region: H4 1-13, peptide modifications: H4S1ph H4K12ac, binder concentration: 10 nM",0.00269 ± 6.6e-05
same,peptide microarray binding signal,"[2]; peptide region: H4 1-13, peptide modifications: H4S1ph H4K12ac, binder concentration: 100 nM",0.00893 ± 0.00049
same,peptide microarray binding signal,[3]; [7],0.000378 ± 1e-05
same,peptide microarray binding signal,[3]; [8],0.000742 ± 1.3e-05
same,peptide microarray binding signal,[4]; [7],0.000649 ± 0.00018
same,peptide microarray binding signal,[4]; [8],0.00075 ± 7.9e-06
SGRGKGGKGLGKG [H4 1-13 Sph G Rcit G K G G K G L G K G],peptide microarray binding signal,"[1]; peptide region: H4 1-13, peptide modifications: H4S1ph H4R3cit, binder concentration: 50 nM",0.00335 ± 0.00024
same,peptide microarray binding signal,"[1]; peptide region: H4 1-13, peptide modifications: H4S1ph H4R3cit, binder concentration: 500 nM",0.00524 ± 0.00019
same,peptide microarray binding signal,"[2]; peptide region: H4 1-13, peptide modifications: H4S1ph H4R3cit, binder concentration: 10 nM",0.00281 ± 4.1e-05
same,peptide microarray binding signal,"[2]; peptide region: H4 1-13, peptide modifications: H4S1ph H4R3cit, binder concentration: 100 nM",0.00418 ± 0.0002
same,peptide microarray binding signal,[3]; [9],0.000378 ± 3.9e-06
same,peptide microarray binding signal,[3]; [10],0.000685 ± 7.2e-06
same,peptide microarray binding signal,[4]; [9],0.000136
same,peptide microarray binding signal,[4]; [10],0.00121 ± 0.00012
SGRGKGGKGLGKG [H4 1-13 Sph G Rme G K G G K G L G K G],peptide microarray binding signal,"[1]; peptide region: H4 1-13, peptide modifications: H4S1ph H4R3me1, binder concentration: 50 nM",0.00467 ± 0.00075
same,peptide microarray binding signal,"[1]; peptide region: H4 1-13, peptide modifications: H4S1ph H4R3me1, binder concentration: 500 nM",0.0107 ± 0.00059
same,peptide microarray binding signal,"[2]; peptide region: H4 1-13, peptide modifications: H4S1ph H4R3me1, binder concentration: 10 nM",0.00149
same,peptide microarray binding signal,"[2]; peptide region: H4 1-13, peptide modifications: H4S1ph H4R3me1, binder concentration: 100 nM",0.00276 ± 6.8e-05
same,peptide microarray binding signal,[3]; [11],0.000132 ± 1.5e-06
same,peptide microarray binding signal,[3]; [12],0.000742 ± 1.3e-05
same,peptide microarray binding signal,[4]; [11],0.000347 ± 7e-06
same,peptide microarray binding signal,[4]; [12],0.000577 ± 1.2e-05
SGRGKGGKGLGKG [H4 1-13 Sph G Rme2a G K G G K G L G K G],peptide microarray binding signal,"[1]; peptide region: H4 1-13, peptide modifications: H4S1ph H4R3me2a, binder concentration: 50 nM",0.00605 ± 0.001
same,peptide microarray binding signal,"[1]; peptide region: H4 1-13, peptide modifications: H4S1ph H4R3me2a, binder concentration: 500 nM",0.0165 ± 0.0018
same,peptide microarray binding signal,"[2]; peptide region: H4 1-13, peptide modifications: H4S1ph H4R3me2a, binder concentration: 10 nM",0.00334 ± 4.8e-05
same,peptide microarray binding signal,"[2]; peptide region: H4 1-13, peptide modifications: H4S1ph H4R3me2a, binder concentration: 100 nM",0.00794 ± 0.0014
same,peptide microarray binding signal,[3]; [13],0.00225 ± 0.00023
same,peptide microarray binding signal,[3]; [14],0.00194 ± 6.3e-05
same,peptide microarray binding signal,[4]; [13],0.000982 ± 4.2e-05
same,peptide microarray binding signal,[4]; [14],0.00104 ± 1.1e-05
SGRGKGGKGLGKG [H4 1-13 Sph G Rme2s G K G G K G L G K G],peptide microarray binding signal,"[1]; peptide region: H4 1-13, peptide modifications: H4S1ph H4R3me2s, binder concentration: 50 nM",0.0052 ± 0.0008
same,peptide microarray binding signal,"[1]; peptide region: H4 1-13, peptide modifications: H4S1ph H4R3me2s, binder concentration: 500 nM",0.00852 ± 0.00024
same,peptide microarray binding signal,"[2]; peptide region: H4 1-13, peptide modifications: H4S1ph H4R3me2s, binder concentration: 10 nM",0.00346 ± 0.00014
same,peptide microarray binding signal,"[2]; peptide region: H4 1-13, peptide modifications: H4S1ph H4R3me2s, binder concentration: 100 nM",0.00865 ± 0.00015
same,peptide microarray binding signal,[3]; [15],0.00119 ± 0.0001
same,peptide microarray binding signal,[3]; [16],0.0012 ± 1.2e-05
same,peptide microarray binding signal,[4]; [15],0.000408 ± 1.8e-05
same,peptide microarray binding signal,[4]; [16],0.000923 ± 9.6e-06
SGRGKGGKGLGKG [H4 1-13 Sph G R G K G G K G L G K G],peptide microarray binding signal,"[1]; peptide region: H4 1-13, peptide modifications: H4S1ph, binder concentration: 50 nM",0.00608 ± 0.0013
same,peptide microarray binding signal,"[1]; peptide region: H4 1-13, peptide modifications: H4S1ph, binder concentration: 500 nM",0.0121 ± 0.00045
same,peptide microarray binding signal,"[2]; peptide region: H4 1-13, peptide modifications: H4S1ph, binder concentration: 10 nM",0.00328 ± 0.00014
same,peptide microarray binding signal,"[2]; peptide region: H4 1-13, peptide modifications: H4S1ph, binder concentration: 100 nM",0.0039 ± 0.00041
same,peptide microarray binding signal,[3]; [17],0.00111 ± 0.00012
same,peptide microarray binding signal,[3]; [18],0.00131 ± 2.6e-05
same,peptide microarray binding signal,[4]; [17],0.000362 ± 6.3e-06
same,peptide microarray binding signal,[4]; [18],0.00075 ± 7.9e-06
KGLGKGGAKRHRK [H4 8-19 K G L G K G G A K R H R K],peptide microarray binding signal,"[1]; peptide region: H4 8-19, binder concentration: 50 nM",0.00495 ± 5.5e-05
same,peptide microarray binding signal,"[1]; peptide region: H4 8-19, binder concentration: 500 nM",0.0131 ± 0.0015
same,peptide microarray binding signal,"[2]; peptide region: H4 8-19, binder concentration: 10 nM",0.00466 ± 0.00021
same,peptide microarray binding signal,"[2]; peptide region: H4 8-19, binder concentration: 100 nM",0.0136 ± 0.0014
same,peptide microarray binding signal,[3]; [19],0.000793 ± 4.3e-05
same,peptide microarray binding signal,[3]; [20],0.00154 ± 3e-05
same,peptide microarray binding signal,[4]; [19],0.000529 ± 1.3e-05
same,peptide microarray binding signal,[4]; [20],0.0011 ± 1.1e-05
KGLGKGGAKRHRK [H4 8-19 Kac G L G Kac G G A Kac R H R K],peptide microarray binding signal,"[1]; peptide region: H4 8-19, peptide modifications: H4K8ac H4K12ac H4K16ac, binder concentration: 500 nM",0.000476 ± 4.9e-06
same,peptide microarray binding signal,"[2]; peptide region: H4 8-19, peptide modifications: H4K8ac H4K12ac H4K16ac, binder concentration: 100 nM",7.09e-05 ± 1.5e-06
same,peptide microarray binding signal,[3]; [21],1.89e-05 ± 2.2e-07
same,peptide microarray binding signal,[4]; [21],3.02e-05 ± 3.4e-07
KGLGKGGAKRHRK [H4 8-19 Kac G L G Kac G G A K R H R K],peptide microarray binding signal,"[1]; peptide region: H4 8-19, peptide modifications: H4K8ac H4K12ac, binder concentration: 50 nM",0.000251 ± 1.2e-05
same,peptide microarray binding signal,"[1]; peptide region: H4 8-19, peptide modifications: H4K8ac H4K12ac, binder concentration: 500 nM",0.000143 ± 2.7e-06
same,peptide microarray binding signal,"[2]; peptide region: H4 8-19, peptide modifications: H4K8ac H4K12ac, binder concentration: 10 nM",0.00567 ± 0.0013
same,peptide microarray binding signal,"[2]; peptide region: H4 8-19, peptide modifications: H4K8ac H4K12ac, binder concentration: 100 nM",0.000496
same,peptide microarray binding signal,[3]; [22],0.000113
same,peptide microarray binding signal,[3]; [23],0.00165 ± 0.00042
same,peptide microarray binding signal,[4]; [22],6.04e-05 ± 6.8e-07
same,peptide microarray binding signal,[4]; [23],5.77e-05 ± 6.6e-07
